# Screening results from PubChem.
# ELG1 repair inh: qHTS screen for small molecules that inhibit ELG1-dependent DNA repair in human embryonic kidney (HEK293T) cells expressing luciferase-tagged ELG1; HEK293T ELG1-luciferase reporter, luminescence, 16 h; DNA damage induced by 5-fluorouridine; Potency, µM (series often up to 46.1 µM), for inactives: top-dose activity change, negative = inhibition, most hits filed as inhibitors; 330,000 compounds, 2.3% hits; further: potency means the concentration at half of the fitted maximal effect; nearly all actives have a fitted effect of over 55% in size
#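 Reporter activity after DNA damage by 5-fluorouridine is monitored. Compound-treated cells incubate 16 hr at 37 °C, then ONE-Glo is added for 30 min before luminescence reading.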
# Giardia kill: Small Molecules that selectively kill Giardia lamblia: qHTS; Giardia lamblia trophozoite viability; 340,000 compounds, 0.15% hits; AID 540267, 2011; activity change, % at 7.66 µM, hits read low; in the data active means activity change below about -80%; inconclusive means between about -30% and that limit;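 further: parasites exposed to compound for two days anaerobically before the ATP read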
#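 Luminescence from cellular ATP indicates surviving trophozoites (100 cells/well) following 48 hrs anaerobic compound treatment at 37 deg C; signal develops 15-30 min at room temperature.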
# IL1B secr inh: qHTS for Inhibitors of Inflammasome Signaling: IL-1-beta AlphaLISA Primary Screen; activity change, % at 57.5 µM; 360,000 compounds, 4.7% hits; AID 743279, 2014; THP-1 LPS/ATP IL-1B secretion, AlphaLISA, 16 h; active compounds read low; in the data active means activity change below about -50%; inconclusive means mostly about -30% to -49%
#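 THP-1 cells pretreated 1 hr with compounds (up to 57.5 uM final), then stimulated with LPS (250 ng/mL final) plus ATP (1.25 mM final); secreted IL-1B measured by AlphaLISA after 16 hr, decreased signal indicating inhibition.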
# TDP1 cell noCPT: qHTS for Inhibitors of human tyrosyl-DNA phosphodiesterase 1 (TDP1): qHTS in cells in absence of CPT; AID 686978, 2013; Potency, µM (series often up to 46.2 µM), for the others: top-dose activity change, negative = growth inhibition, most hits filed as inhibitors; DT40 Tdp1-/- hTDP1 cells, no CPT, ATP luminescence, 48 h; 420,000 compounds, 15% hits; further: potency means the concentration at half of the fitted maximal effect; nearly all actives have a fitted effect of over 55% in size
#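 Readout: luminescence from CellTiter-Glo after 30 min in the dark at RT. Cells: DT40 Tdp1-/- with stable hTDP1, 400/well. Exposure: compounds alone, ≥48 hr, 37 °C.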
# TDP1 cell CPT: qHTS for Inhibitors of human tyrosyl-DNA phosphodiesterase 1 (TDP1): qHTS in cells in presence of CPT | chicken DT40 Tdp1-/-;hTDP1 cells + 20 nM CPT, ATP luminescence, 48 h | Potency, µM (top dose mostly 46.2 µM), for inactives: at the top dose activity change, negative = growth inhibition, usual class: inhibitors | 420,000 compounds, 12% hits | AID 686979, 2013; further: potency means the concentration at half of the fitted maximal effect; nearly all actives have a fitted effect of over 55% in size
#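 Cell growth measured by CellTiter-Glo luminescence after a minimum 48 h, 37 C compound exposure with 20 nM CPT in Tdp1-knockout DT40 cells stably expressing hTDP1, seeded 400/well; qHTS titration format.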
# TDP1 inh: qHTS Assay for Inhibitors of Tyrosyl-DNA Phosphodiesterase (TDP1). recombinant TDP1, AlphaScreen DNA substrate cleavage. Potency, µM (highest dose often 130 µM), for the others: at the top dose activity change, negative = inhibition, actives largely listed as inhibitors. 350,000 compounds, 0.28% hits. AID 485290, 2010; further: potency means the concentration at half of the fitted maximal effect; nearly all actives have a fitted effect of over 40% in size
# Target sequence (Q9NUW8 whole entry, looked up): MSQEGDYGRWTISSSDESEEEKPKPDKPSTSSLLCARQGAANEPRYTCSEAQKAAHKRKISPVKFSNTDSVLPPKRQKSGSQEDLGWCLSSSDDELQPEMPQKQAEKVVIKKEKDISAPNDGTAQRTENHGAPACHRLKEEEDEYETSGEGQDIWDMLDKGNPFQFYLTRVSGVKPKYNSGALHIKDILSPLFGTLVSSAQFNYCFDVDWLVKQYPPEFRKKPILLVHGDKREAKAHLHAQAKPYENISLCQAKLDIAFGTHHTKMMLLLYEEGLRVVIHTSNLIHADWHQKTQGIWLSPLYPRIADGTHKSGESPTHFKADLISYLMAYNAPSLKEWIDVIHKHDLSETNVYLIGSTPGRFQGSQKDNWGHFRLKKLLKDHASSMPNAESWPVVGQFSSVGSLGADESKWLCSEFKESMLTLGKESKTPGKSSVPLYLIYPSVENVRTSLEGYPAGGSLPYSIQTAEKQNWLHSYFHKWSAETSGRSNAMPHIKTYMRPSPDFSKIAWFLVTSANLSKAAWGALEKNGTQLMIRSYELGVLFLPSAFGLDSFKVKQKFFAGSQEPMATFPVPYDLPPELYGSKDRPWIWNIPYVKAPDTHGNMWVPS
#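 Tdp1 1 nM final; 15 min RT w/ cpd; substrate 15 nM, 5 min; beads 10 ug/ml, 10 min; AlphaScreen read. Neg ctrl: no enzyme.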
# An asterisk follows results filed as active; ? = inconclusive; . = no result given; [ ] = remark or other dose. Hits are enriched below; roughly 19% of the tested compounds scored in any of these assays. Unless noted, the call rests on the fitted dose curve; in most records, active means well fitted curve in the direction sought with a large enough effect; inconclusive means small, poorly fitted or top-dose-only effect, or another doubt; inactive means no such curve, though single readings can be large; an effect the other way counts as inactive or inconclusive. On the % scale 0 is the no-effect control and ±100 the full control effect.
SMILES,ELG1 repair inh,Giardia kill,IL1B secr inh,TDP1 cell noCPT,TDP1 cell CPT,TDP1 inh
COC(=O)C1=C(c2cc3ccccc3s2)C[C@@H]2CC[C@H]1N2C(=O)NC1CC1,.,3.0,18.2,14.6µM*,?,.
COc1ccc(C2/C=C\CN(C(=O)Oc3ccc(C(F)(F)F)cc3)CC(=O)N2Cc2ccc(F)cc2)cc1 (stereo not given),4.2%,13.9,52.9,?,?,4.4%
COC(=O)C1=C(c2ccc(F)cc2F)C[C@@H]2CC[C@H]1N2C(=O)N1CCC(O)(c2ccc(Cl)cc2)CC1,?,-7.1,-78.2*,18.4µM*,20.6µM*,0.9%
COCCOCCO,.,.,.,-11.9%[92.5 µM],-3.3%[92.5 µM],.
CCCCCCC(=O)O[C@H]1CC[C@H]2[C@@H]3CC[C@H]4CC(=O)C=C(C)[C@]4(C)[C@H]3CC[C@]12C,.,.,.,?,3.4%,.
COc1ccccc1NC(=O)COC(=O)c1cn(C)c2ccccc12,-26.7%,2.9,-3.7,?,?,-0.3%
CC(C)(O)[C@@H]1[C@H]2OC(=O)[C@@H]1[C@]1(O)C[C@H]3O[C@]34C(=O)O[C@H]2[C@]14C,.,.,.,2.3%,13.0%,.
Cc1cc(-c2ccccc2)cc(C)[n+]1Cc1ccccc1,-13.0%,-0.7,-2.2,1.64µM*,1.46µM*,-2.0%
CCOc1c(P(=S)(N(C)C)N(C)C)c(C)nn1-c1ccccc1,13.7%,-5.6,-5.3,-16.7%,-20.6%,-3.1%
CN1CC[C@]2(c3cccc(O)c3)Cc3nc4ccccc4cc3C[C@H]2C1,.,.,.,.,.,5.8%
Cc1ccc2c(c1)c(=O)c1c3n2CCN(CC2CO2)C3CC1 (stereo not given),-2.6%,-11.1,4.7,?,18.4µM*,-6.1%
O=C(Nc1ccc2nc(-c3cccs3)c(-c3cccs3)nc2c1)NC1CC1,?,-4.9,?,17.8µM*,?,1.1%
CC(=O)c1cn(Cc2ccc(C#N)cc2)c2ccccc12,8.9%,-6.1,29.5,-11.6%,-10.3%,4.8%
O=C1c2cccc3cc([N+](=O)[O-])cc(c23)C(=O)N1c1ccccc1O,-3.9%,-9.1,18.1,16.4µM*,20.6µM*,0.0%
COC(=O)C1=C(c2ccc(-c3ccccc3)c(F)c2)C[C@@H]2CC[C@H]1N2C(=O)NC(C)C,-1.2%,-6.2,-14.1,18.4µM*,13µM*,0.7%
Cc1cccc(NC(=O)c2cc3c(=O)n4ccccc4nc3n2C)c1C,.,.,.,0.651µM*,0.92µM*,3.9%
CC1CN(c2ccccc2)NC1=O (stereo not given),-12.5%,-6.1,8.5,?,13µM*,-3.5%
O=C(Nc1ccccc1)N(Cc1ccc2c(c1)OCO2)C1CCN(Cc2ccccc2)CC1,.,.,.,14.6µM*,?,8.7%
O=c1[nH]c2ccccc2n1C1CCN(C(c2cc3ccccc3o2)c2nnnn2Cc2ccccc2)CC1 (stereo not given),.,.,?,9.2µM*,10.3µM*,.
CCOC(=O)c1c(-n2c(C)cc(C=C3C(=O)NC(=O)NC3=O)c2C)sc2c1CCCC2,-1.8%,-7.8,-15.3,18.4µM*,?,-2.0%
O=c1[nH]c2ccccc2n1C1CCN(C(c2cccc3ccccc23)c2nnnn2Cc2ccccc2)CC1 (stereo not given),.,.,?,8.2µM*,11.6µM*,.
O=C1NCN(c2ccccc2)C12CCN(C(c1cccc3ccccc13)c1nnnn1Cc1ccccc1)CC2 (stereo not given),.,.,?,23.1µM*,18.4µM*,.
O=C1CN=C(c2ccc(Cl)cc2)c2oc3ccccc3c2N1,-3.2%,7.7,84.2,0.4%,2.8%,.
C[C@]12CCC(=O)C=C1CC[C@@H]1[C@@H]2CC[C@@]2(C)[C@H]1CC[C@]2(C)O,.,10.0,35.4,?,?,5.1%
Cc1ccc(NC(=O)c2ccc(C)c(S(=O)(=O)N3CCCCC3)c2)nc1,?,-29.0,-8.0,?,-22.3%,.
SMILES,ELG1 repair inh,Giardia kill,IL1B secr inh,TDP1 cell noCPT,TDP1 cell CPT,TDP1 inh
Cc1ccc2scc(N3CCN(C)CC3)c(=O)c2c1,.,-3.5,.,-15.2%,-20.2%,3.0%
NC(=O)c1ccc(NC(=O)c2cccn(Cc3ccccc3)c2=O)cc1,.,.,.,?,-4.4%,0.0%
Cc1cc(-c2ccc(C)c(S(=O)(=O)N3CCOc4ccc(Cl)cc43)c2)on1,.,.,.,13µM*,20.6µM*,0.0%
O=S(=O)(NCc1ccncc1)c1ccc(F)c(F)c1,.,.,2.0,6.51µM*,10.3µM*,.
CNC(=O)Oc1ccccc1C(=O)Nc1ccccc1,.,.,.,?,?,-1.7%
CN1C(=O)NC(=O)/C(=C/c2ccc([N+](=O)[O-])s2)C1=O,-17.0%,1.5,-18.5,3.26µM*,4.11µM*,-9.3%
COC(=O)C1=C(c2cccc(OC)c2OC)C[C@@H]2CC[C@H]1N2C(=O)N1CCCCC1,.,-16.9,35.8,.,?,.
NCCCCC(NC(CCc1ccccc1)C(=O)O)C(=O)N1CCCC1C(=O)O (stereo not given),.,.,.,4.7%,14.3%,10.2%[56.1 µM]
CC(Cc1ccc(OCC(=O)O)cc1)NCC(O)c1cccc(Cl)c1 (stereo not given),.,.,.,-12.3%,-3.6%,-10.9%[56.1 µM]
CN1C(=O)C(O)N=C(c2ccccc2)c2cc(Cl)ccc21 (stereo not given),.,.,.,0.7%,7.1%,6.4%
CCCCC(=O)OCC(=O)[C@]1(O)Cc2c(O)c3c(c(O)c2[C@@H](O[C@H]2C[C@H](NC(=O)C(F)(F)F)[C@H](O)[C@H](C)O2)C1)C(=O)c1c(OC)cccc1C3=O,.,.,.,1.33µM*,1.5µM*,.
CN(C)C1C(=O)C(C(N)=O)=C(O)[C@@]2(O)C(=O)C3=C(O)c4c(O)cccc4[C@@](C)(O)C3[C@H](O)C12 (stereo not given in full),.,.,.,-69.9%,8.41µM*,.
O=[N+]([O-])c1c(Cl)cccc1-c1c[nH]cc1Cl,.,.,.,15µM*,21.1µM*,.
O=C(NCC1=C(c2ccc3ccccc3c2)C[C@@H]2CC[C@H]1N2Cc1ccco1)c1ccc([N+](=O)[O-])cc1,.,.,-71.4*,16.4µM*,?,.
Cc1cccc(C2=NCC(=O)N(CC(=O)NCc3ccco3)c3sc4c(c32)CCCC4)c1,?,16.4,-25.1,?,?,-4.4%
CCOP(=O)(OCC)/C(C#N)=C/c1ccc(Br)cc1,0.9%,-7.6,21.0,-24.2%,-4.6%,8.6%
